The text below walks through data of PubChem BioAssay (NCI).

Where “and” joins values, the source holds several entries; their conditions need not be identical. Equal values may be shown once. The panel holds about 83,000 compounds, 20% with a hit somewhere; the sample as a whole holds those more often.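 Each cell line was grown in a 96-well plate and treated with one concentration of compound for 48 hours. Values below 10 were considered active.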 Unmarked numbers belong to inactive results. Calls of active or inactive are those of the source.

Test systems include HCT-15 colon; HT29 colon; SNB-75 CNS; SNB-19 CNS; U251 CNS; PC-3 prostate; SK-MEL-5 melanoma; UACC-62 melanoma; LOX IMVI melanoma; SK-MEL-28 melanoma; SK-MEL-2 melanoma; EKVX NSCLC; SN12C renal; UO-31 renal; TK-10 renal; ACHN renal; CAKI-1 renal; A498 renal; CCRF-CEM leukemia; MOLT-4 leukemia.
Experiment in all cases: NCI-60 one-dose screen, 48 h (100 = growth as untreated, 0 = no growth, -100 = all killed)
Settings in all cases: 10 µM unless noted

For `O=C(Nc1ccc(F)cc1)c1cc2cc(Nc3nc(-c4ccccc4)nc4ccccc34)ccc2oc1=O`, the growth is 112% in the assay with HCT-15 colon; 98.4% in the assay with HT29 colon; 102% in the assay with SNB-75 CNS; 109% in the assay on SNB-19 CNS; 97.4% with U251 CNS; 99.4% in the assay with PC-3 prostate. Further, the growth in the assay on SK-MEL-5 melanoma is 105%; in the assay on UACC-62 melanoma, 102%; in the assay on LOX IMVI melanoma, 93.5%; in the assay on SK-MEL-28 melanoma it was 111%; in the assay with SK-MEL-2 melanoma it was 104%; with EKVX NSCLC it was 108%. The growth was 104% in the assay with SN12C renal; 83.4% in the assay with UO-31 renal; 97.3% in the assay on TK-10 renal; 105% with ACHN renal; 101% in the assay with CAKI-1 renal; 102% in the assay with A498 renal. Further, the growth in the assay on CCRF-CEM leukemia is 106%; with MOLT-4 leukemia, 92.9%.
Take `COc1cc(-c2nn(-c3cccc(NC(=O)CCN4CCN(C)CC4)c3)cc2-c2ccncc2)ccc1Cl`: the growth was 21.2% with HCT-15 colon; -17.4% (active) in the assay on HT29 colon; -5.41% (active) with SNB-75 CNS; 44% in the assay on SNB-19 CNS; 21.5% in the assay on U251 CNS; 14% in the assay on PC-3 prostate. The growth in the assay on SK-MEL-5 melanoma is 8.48% (active); in the assay on UACC-62 melanoma it was 28.2%; with LOX IMVI melanoma, -16% (active); with SK-MEL-28 melanoma, 16.9%; in the assay on SK-MEL-2 melanoma, 2.29% (active); with EKVX NSCLC it was 47.1%. The growth in the assay with SN12C renal was 33.3%; in the assay with UO-31 renal it was 41.5%; with TK-10 renal, 39.2%; in the assay with ACHN renal, 51.7%; with CAKI-1 renal, 38.7%; in the assay with A498 renal, 14.1%. The results for the growth in the assay with CCRF-CEM leukemia and in the assay with MOLT-4 leukemia were 9.08% (active) and 12.7%, respectively.
Consider `Cc1cc2nc(C(Cl)Cl)nc(-c3ccc(Cl)cc3)n2n1`, for which the growth with HCT-15 colon was -20.4% (active); with HT29 colon, 2.12% (active); with SNB-75 CNS it was -22.7% (active); in the assay on SNB-19 CNS it was 12.6%; in the assay on U251 CNS it was 4.15% (active); with PC-3 prostate, 16.1%. For the same compound, the growth in the assay with SK-MEL-5 melanoma was 41.2%; in the assay on UACC-62 melanoma, 48.5%; with LOX IMVI melanoma it was 48.4%; with SK-MEL-28 melanoma, 18.5%; in the assay with SK-MEL-2 melanoma it was 49.2%; in the assay with EKVX NSCLC, -14% (active). For the same compound, the growth in the assay with SN12C renal was 36.5%; in the assay on UO-31 renal, -8.79% (active); with TK-10 renal it was 4.92% (active); in the assay on ACHN renal, -41.7% (active); in the assay with CAKI-1 renal, -38% (active); in the assay on A498 renal, -16.9% (active). Further, the growth in the assay on CCRF-CEM leukemia was 29.2%; with MOLT-4 leukemia it was 21.6%.
In the case of `Cc1oc2c(Cc3ccc(NC(=O)c4ccc(Cl)cc4)cc3)ncnc2c1C(=O)NO`, the growth in the assay with HCT-15 colon was 103%; with HT29 colon, 89.6%; with SNB-75 CNS it was 106%; with SNB-19 CNS, 105%; in the assay with U251 CNS it was 104%; in the assay on PC-3 prostate, 97.7%. Further, the growth in the assay with SK-MEL-5 melanoma was 86.1%; in the assay on UACC-62 melanoma it was 89.9%; in the assay with LOX IMVI melanoma, 102%; in the assay on SK-MEL-28 melanoma it was 107%; with SK-MEL-2 melanoma, 88.3%; with EKVX NSCLC it was 102%. For the same compound, the growth in the assay on SN12C renal is 103%; with UO-31 renal it was 85.4%; in the assay on TK-10 renal, 95.6%; with ACHN renal, 106%; in the assay with CAKI-1 renal, 98.9%; in the assay with A498 renal, 85.2%. Besides, the growth in the assay with CCRF-CEM leukemia was 90.9%; in the assay on MOLT-4 leukemia, 82.5%.
As for `O=C(O)c1ccccc1Cc1ccc(F)c2ccccc12`, the growth in the assay on HCT-15 colon was 108% and 99.4%; in the assay with HT29 colon, 116% and 107%; with SNB-75 CNS, 93.6% and 77.4%; in the assay on SNB-19 CNS it was 101% and 104%; in the assay on U251 CNS, 115% and 104%; with PC-3 prostate, 120% and 90.7%. Moreover, the growth was 96.2% and 102% in the assay on SK-MEL-5 melanoma; 101% and 106% in the assay with UACC-62 melanoma; 100% and 98.9% in the assay with LOX IMVI melanoma; 105% in the assay with SK-MEL-28 melanoma; 101% and 119% in the assay with SK-MEL-2 melanoma; 107% with EKVX NSCLC. Besides, the growth in the assay with SN12C renal was 107% and 97.9%; in the assay with UO-31 renal it was 77.7% and 89.1%; with TK-10 renal it was 107% and 109%; in the assay with ACHN renal, 99.3% and 102%; in the assay with CAKI-1 renal, 94.9% and 100%; in the assay with A498 renal, 99.3% and 97.4%. Further, the growth in the assay on CCRF-CEM leukemia is 98.8% and 96.3%; in the assay with MOLT-4 leukemia, 93.7% and 107%.
Turning to `O=C1C=C(Nc2ccccc2)c2ncccc2C1=O`, the growth was -68.7% (active) in the assay on HCT-15 colon; -37% (active) with HT29 colon; -97.1% (active) in the assay on SNB-75 CNS; -92.8% (active) in the assay on SNB-19 CNS; -97.9% (active) with U251 CNS; -17.7% (active) with PC-3 prostate. Besides, the growth in the assay with SK-MEL-5 melanoma was -97.8% (active); in the assay on UACC-62 melanoma, -92.3% (active); in the assay with LOX IMVI melanoma, -77.7% (active); in the assay on SK-MEL-28 melanoma it was -81.3% (active); in the assay on SK-MEL-2 melanoma it was -66.8% (active); with EKVX NSCLC, -85.3% (active). The growth in the assay with SN12C renal is -88.8% (active); with UO-31 renal, -98.6% (active); in the assay on TK-10 renal, -96.9% (active); in the assay with ACHN renal, -98.3% (active); with CAKI-1 renal, -95.9% (active); in the assay on A498 renal it was -87.5% (active). Further, the growth was -29.9% (active) in the assay on CCRF-CEM leukemia and -49.6% (active) with MOLT-4 leukemia.
In the case of `CN(C)CCCn1c2c(c3ccc(N4CCNCC4)cc3c1=O)C(=O)c1ccccc1-2`, the growth in the assay on HCT-15 colon was -36.5% (active); with HT29 colon, -52.4% (active); in the assay with SNB-75 CNS it was 22.3%; in the assay with SNB-19 CNS, -13.9% (active); with U251 CNS it was -54.1% (active); with PC-3 prostate, -34.7% (active). For the same compound, the growth with SK-MEL-5 melanoma was 28.7%; in the assay with UACC-62 melanoma, 51.8%; with LOX IMVI melanoma it was -90% (active); with SK-MEL-28 melanoma it was 59.7%; in the assay on SK-MEL-2 melanoma, 39.6%; with EKVX NSCLC it was -39% (active). The growth is 6.82% (active) with SN12C renal; 2.6% (active) in the assay with UO-31 renal; -0.224% (active) in the assay on TK-10 renal; -10.5% (active) with ACHN renal; 5.62% (active) with CAKI-1 renal; 74.3% with A498 renal. Also, the growth was -4.22% (active) in the assay with CCRF-CEM leukemia and -21.9% (active) in the assay with MOLT-4 leukemia.
